High-throughput results as filed in PubChem.
A selection: hits, their analogues and other compounds. The true share with any hit is near 1.5%.
ARNT-TACC3 inh – disrupts binding between human ARNT and TACC3; Q9Y6A5; AlphaScreen His-ARNT PAS-B/GST-TACC3 binding, luminescence; TACC3 fragment carries E629A point mutation; inhibition, % at 9.99 µM; 390,000 tested, 0.66% active;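 active = mean inhibition of replicates at least 50% and at least half of replicates each reaching 50%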;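 also: 0% = complete ARNT plus TACC3 wells and 100% = ARNT alone without TACC3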
AI-2 QS modul – modulates the Vibrio harveyi AI-2 quorum sensing system; Vibrio harveyi JMH597 AI-2 luminescence/OD600 ratio, 9 h; stronger effect = lower value; strain lacks LuxN and CqsS sensors; 0 = neutral-control median; activity change, % at 7.5 µM; 300,000 tested, 0.4% active; AID 2094; in the data active = activity change below about -75%, passing the limit was not always enough;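 also: luminescence divided by OD600 gain over 9 h not by final OD600 alone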
sPLA2-III inh – Inhibits HGIII-sPLA2 liposome hydrolysis, primary screen; 370,000 tested, 0.56% active; inhibition, % at 12.2 µM; AID 743126; QFRET BODIPY PC-A2 liposome hydrolysis, fluorescence; Q9NZ20;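 active = inhibition above mean plus 3 SD of compounds lying within the high and low control bounds, cut at about 19% in these data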;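 also: 0% = median of test compound wells and 100% = no enzyme DMSO wells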
Target sequence (Q9NZ20 whole entry, looked up): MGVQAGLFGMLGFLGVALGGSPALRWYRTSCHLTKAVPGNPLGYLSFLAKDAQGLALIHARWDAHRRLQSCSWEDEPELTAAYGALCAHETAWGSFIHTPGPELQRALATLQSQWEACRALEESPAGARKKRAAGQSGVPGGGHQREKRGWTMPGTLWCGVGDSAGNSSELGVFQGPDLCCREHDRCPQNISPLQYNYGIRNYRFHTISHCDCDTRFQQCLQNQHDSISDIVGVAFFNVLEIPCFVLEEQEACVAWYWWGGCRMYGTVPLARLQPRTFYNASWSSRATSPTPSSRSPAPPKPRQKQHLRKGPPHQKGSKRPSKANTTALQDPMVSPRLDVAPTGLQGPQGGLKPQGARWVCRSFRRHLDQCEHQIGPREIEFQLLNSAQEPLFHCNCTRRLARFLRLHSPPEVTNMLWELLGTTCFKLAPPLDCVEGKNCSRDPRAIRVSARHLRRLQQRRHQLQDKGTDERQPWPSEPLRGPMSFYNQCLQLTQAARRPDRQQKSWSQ
Rin1 Abl inh – inhibitors of human Rin1-Abl protein interaction. 360,000 tested, 0.4% active. inhibition, % at 7.35 µM. P00519+Q13671. TR-FRET Rin1/Abl binding, biochemical; in the data active = inhibition above about 5%, passing the limit was not always enough
* = called active by the depositor; . = no result shown.

SMILES | ARNT-TACC3 inh | AI-2 QS modul | sPLA2-III inh | Rin1 Abl inh
C/C(=N\NC(=O)c1cc2ccccc2cc1O)c1cc2ccccc2o1 | -0.4 | 40.3 | -0.3 | -7.7
C[C@H](CO)N1C[C@H](C)[C@H](CN(C)S(C)(=O)=O)Oc2ccc(NC(=O)Nc3cccc4ccccc34)cc2CC1=O | -6.7 | . | . | .
Cc1ccc(NS(=O)(=O)c2ccc(NC(=O)c3cccs3)cc2)c(C)c1 | -11.5 | 4.3 | -37.3 | 0.2
C/C=C/c1cnc2c(c1)C(=O)N([C@H](C)CO)C[C@H](C)[C@@H](CN(C)C(=O)C1CCCCC1)O2 | -7.7 | . | . | .
CO[C@H]1CN(C)C(=O)c2cc(NC(=O)c3ccccc3)ccc2OC[C@@H](C)N(C(=O)CN(C)C)C[C@H]1C | 6.0 | . | . | .
CC(=O)Nc1ccc(C(=O)OCc2ccc(Cl)c(Cl)c2)cc1 | -7.9 | -85.4* | -12.2 | -2.5
O=C(C[C@@H]1CC[C@@H]2[C@H](COC[C@H](O)CN2S(=O)(=O)c2ccccc2)O1)N[C@@H]1CCN(Cc2ccccc2)C1 | -20.1 | . | . | .
CCOC(=O)N1CCN(S(=O)(=O)c2ccc(C(=O)NNc3nc4cc(C)cc(C)c4s3)cc2)CC1 | 29.7 | 102.4 | . | 1.7
CC(=O)NC(=S)NNC(=O)COc1ccc(Br)cc1 | -55.0 | . | -6.2 | -5.7
CC(C)n1cnc2c(NCc3ccccc3)cc(N[C@H](C)CO)cc21 | 34.5* | . | . | -6.2
O=C(C[C@H]1CC[C@@H](NC(=O)NC2CCCCC2)[C@@H](CO)O1)NCc1ccc(Cl)cc1 | -1.9 | . | . | .
CCN1/C(=C\C(=S)Nc2ccccc2)Sc2ccccc21 | 1.6 | 2.2 | 3.2 | 0.2
CC1(C)Cc2ccccc2C(NNC(=O)c2ccccn2)=N1 | 66.3* | 28.3 | -3.6 | 2.1
O=C1COc2ccc(N3C(=O)C=CC3=O)cc2N1 | . | -80.7* | . | .
O=C(c1ccc(F)cc1)N1CCCCN2[C@H](CO)[C@@H](c3ccc(-c4ccc(F)cc4)cc3)[C@@H]2C1 | 11.5 | . | . | .
Cc1ccccc1/C=N/n1c(-c2ccccn2)n[nH]c1=S | 71.4* | 24.8 | 4.0 | -1.5
C[C@@H]1CCCCO[C@@H](CN(C)C(=O)c2ccccc2)[C@H](C)CN([C@@H](C)CO)C(=O)c2cc(NS(=O)(=O)c3cccs3)ccc2O1 | -4.8 | . | . | .
Cc1ccc(C)c(OCCn2ccnc2)c1 | 8.0 | 5.5 | . | 10.2*
COc1ccc(NC(=O)N[C@@H]2CC[C@@H](CCn3cc(-c4ccccc4F)nn3)O[C@@H]2CO)cc1 | -3.5 | . | . | .
Nc1nc(Cl)nc2c1ncn2C1CC(O)C(CO)O1 (stereo not drawn) | 2.6 | -91.3* | -0.4 | 2.2
O=C(Cn1cncn1)N/N=C/c1ccccc1O | 78.5* | 16.3 | 3.3 | -2.5
C[C@H](NC(=O)C[C@@H]1C=C[C@H](NC(=O)CN2CCOCC2)[C@@H](CO)O1)c1ccccc1 | -0.6 | . | . | .
CC(=O)Nc1cccc(NC(=O)CSc2nnc3ccc(-c4ccccn4)nn23)c1 | 23.1 | 20.9 | 1.8 | -1.2
C[C@@H]1CCCCO[C@@H](CN(C)CC2CCCCC2)[C@H](C)CN([C@H](C)CO)C(=O)c2cc(NC(=O)c3ccccc3)ccc2O1 | 7.4 | . | . | .
Cc1cccc(NC(=O)CSc2cccc3cccnc23)c1C | 83.7* | -2.4 | -7.5 | 1.8
SMILES | ARNT-TACC3 inh | AI-2 QS modul | sPLA2-III inh | Rin1 Abl inh
CC(C)(C)c1ccc(CNc2ccc([N+](=O)[O-])cn2)cc1 | . | -83.1* | -5.1 | -1.2
C[C@H](CO)N1C[C@H](C)[C@H](CN(C)C(=O)CCCN(C)C)OCCCC[C@H](C)Oc2ccc(NC(=O)NC3CCCCC3)cc2C1=O | -2.9 | . | . | .
O=C(N/N=C/c1c(O)ccc2ccccc12)C(=O)N1CCCC1 | . | . | 0.9 | -7.2
O=C(C[C@@H]1CC[C@@H]2[C@H](COC[C@H](O)CN2Cc2nccs2)O1)NCc1ccc(F)cc1 | -6.7 | . | . | .
O=C(NNC(=S)NC(=O)c1ccccc1[N+](=O)[O-])c1ccc(Cl)cc1Cl | 5.5 | 58.5 | 13.6 | 0.5
CC(=O)N(C1=C(N)C(=O)c2ccccc2C1=O)c1ccccc1 | 12.1* | 10.0 | 12.2 | -11.7
CC(=O)C1CCC2C3CC=C4CC(SC(=N)N)CCC4(C)C3CCC12C (stereo not drawn) | 7.6 | . | 37.3* | 3.9
O=C(Nn1cnnc1)c1cc([N+](=O)[O-])cc([N+](=O)[O-])c1 | -1.8 | 22.5 | -2.4 | -2.5
C/C(=N/NC(=O)c1cc2ccccc2cc1O)C1C(=O)c2ccccc2C1=O | -3.5 | 6.9 | 28.6* | -3.6
